# VACV mCherry inh = qHTS for Stage-Specific Inhibitors of Vaccinia Orthopoxvirus: mCherry Reporter Primary qHTS; Potency, µM (series often up to 36.5 µM), for the others: at the top dose activity change, negative = inhibition, actives largely listed as inhibitors; 310,000 compounds, 0.63% hits; Vaccinia virus mCherry reporter infection, fluorescence; calls by dose curve; tested in A549 cells; note: nearly all actives have a fitted effect of over 35% in size
# Vaccinia Venus = qHTS for Stage-Specific Inhibitors of Vaccinia Orthopoxvirus: Venus Reporter Primary qHTS. Potency, µM (highest dose often 36.5 µM), inactives show at the highest dose activity change, negative = inhibition, usual class: inhibitors. 330,000 compounds, 0.46% hits. Vaccinia virus Venus reporter expression, fluorescence; calls by dose curve; tested in A549 cells; note: nearly all actives have a fitted effect of over 30% in size
# FMDV inh = High Throughput Screening for Foot and Mouth Disease Virus Antivirals; FMDV antiviral cell-based qHTS; Potency, µM (top dose mostly 57.9 µM), for the others: top-dose activity change, negative = inhibition, usual class: inhibitors; 410,000 compounds, 1.2% hits; AID 1159524, 2015; calls by dose curve; tested in HEK293T cells; note: read-out not given here; nearly all actives have a fitted effect of over 45% in size
# LASV entry inh = qHTS for Inhibitors of binding or entry into cells for Lassa Virus. Lassa virus pseudotype entry inhibition, cell reporter. Potency, µM (doses to about 37.9 µM), for inactives: top-dose activity change, negative = inhibition, usual class: inhibitors. 300,000 compounds, 1.2% hits; calls by dose curve; tested in HEK293 cells; note: nearly all actives have a fitted effect of over 50% in size
# Marburg entry inh = qHTS for inhibitors of binding or entry into cells for Marburg Virus; Marburg virus pseudotyped entry inhibition, cell reporter; Potency, µM (titrated, usually from 37.8 µM), for the others: at the top dose activity change, negative = inhibition, usual class: inhibitors; 300,000 compounds, 1.8% hits; calls by dose curve; tested in HEK293 cells
# * hit, by the source's call; i = inactive; ? = inconclusive; / = not tested or not shown; [ ] = remark or other dose. An excerpt weighted towards active compounds, which were near 3.2% of everything screened. % is set by controls: 0 for no effect and ±100 for the full control effect; potency is the fitted concentration of half-maximal effect.
SMILES,VACV mCherry inh,Vaccinia Venus,FMDV inh,LASV entry inh,Marburg entry inh
COCCN(CC(=O)NC1CCCCC1)C(=O)/C=C/C(=O)c1ccc(OC)cc1O,1%,1%,3.2µM*,13µM*,11µM*
CCc1c(-c2ccccc2)nc2nc(C)c(C)nn12,?,?,16%,/,/
CC(Oc1cccc(Cl)c1)C(=O)Nc1ccc(S(=O)(=O)N(C)C2CCN(C)CC2)cc1 (configuration not stated),11µM*,?,-24%,2%,?
C=CCN1C[C@H](C(=O)N(CCCN(C)C)C(=O)NCC)C[C@@H]2c3cccc4[nH]cc(c34)C[C@H]21,/,/,-5%,/,/
Cc1nn(-c2ccccc2)c(C)c1/C=N/Nc1nc2ccccc2[nH]1,?,-5%,?,?,13µM*
O=C(Nc1nc2c(F)cc(F)cc2s1)c1ccccn1,?,?,-68%,7.1µM*,?
COC(=O)c1c(C)[nH]c(C(=O)COc2ccc3ccc(=O)oc3c2)c1C,/,/,-43%,/,/
O=C(Nc1ccc(Cl)cc1)C1Cc2c(-c3cccc(F)c3)ccnc2O1 (configuration not stated),8%,-8%,-25%,/,/
CC1CC(O)(Cc2ccccc2)C(C)CN1C (configuration not stated),/,-16%,-19%,9%,-5%
CCOC(=O)c1c(NC(=O)C2CCCCC2C(=O)O)sc2c1CCCC2 (configuration not stated),/,/,/,/,-12%
O=C(CC(=O)c1cc(Cl)ccc1O)c1ccccc1,?,?,/,13µM*,?
Cc1[nH]c2ccc(C(=O)OC(C)C(=O)N(C)c3ccccc3)cc2c1C (configuration not stated),?,?,-34%,5µM*,14%
Cc1ccccc1S(=O)(=O)Cc1ccc(C(=O)N2CCN(c3cccc(Cl)c3)CC2)o1,-19%,-10%,-9%,?,?
CCN(CC)CCOc1ccc2c(c1)C(=NO)c1cc(OCCN(CC)CC)ccc1-2,8.9µM*,3.5µM*,/,10µM*,2.6µM*
Nc1cccc(O)c1,-23%,-16%,-13%,/,/
CCOc1ccc(C2CC(=O)c3c([nH]c(C(=O)OCCOc4ccccc4)c3C)C2)cc1 (configuration not stated),-17%,?,-23%,?,-1%[46.1 µM]
CC(/C=N/Nc1nc2ccccc2[nH]1)=C\c1ccccc1,/,/,3%,?,7.3µM*
O=C(OCCNc1nc(-c2ccccc2)nc2ccccc12)c1cccnc1,/,/,-22%,/,/
Cc1cnn(-c2cc(N/N=C/c3ccccc3Cl)ncn2)c1,-14%,-13%,-12%,3%,9%
CCN(CC)CCn1c(=N)n(CC(=O)c2ccc(C)cc2)c2ccccc21,/,/,6%,/,/
Cc1ccc(Cn2c(C(=O)O)c(CNCc3cccs3)c3ccc(C)cc32)cc1,-12%,-18%,-22%,1%[46.1 µM],/
CN(C)c1ccc(-c2nc(NC3CCNCC3)c3ccccc3n2)cc1,11µM*,11µM*,41%,/,/
CCOC(=O)c1ccc(Nc2nc3ccccc3nc2NS(=O)(=O)c2ccc(Cl)cc2)cc1,10µM*,?,?,-16%[46.1 µM],/
O=C(/C=C/c1ccco1)NC(=S)Nc1cc(-c2nc3ccccc3s2)ccc1Cl,i,-29%,6%,-23%,?
CC1CCCC(C)N1CC(O)COCc1ccccc1 (configuration not stated),-17%,-17%,-14%,-29%[46.1 µM],6.3µM*
SMILES,VACV mCherry inh,Vaccinia Venus,FMDV inh,LASV entry inh,Marburg entry inh
O=C(c1cnn2c1NC(c1ccco1)CC2C(F)(F)F)N1CCN(c2cccc(Cl)c2)CC1 (configuration not stated),/,?,?,13µM*,?
COc1cc2[nH]c(=O)n(Cc3ccc(C(=O)N4CCN(c5ccc(Cl)cc5)CC4)cc3)c(=O)c2cc1OC,?,?,25µM*,-24%[46.1 µM],?
CCN(Cc1ccccc1)S(=O)(=O)c1ccc(C(=O)N(CCCN(C)C)c2nc3c(C)c(C)ccc3s2)cc1,11µM*,?,-14%,2.8µM*,6.3µM*
O=C(Nc1nc2ccccc2n1CCN1CCOCC1)c1cn(-c2ccccc2)nc1-c1ccccc1,28µM*,?,0%,?,?
CCCS(=O)(=O)c1c(S(=O)(=O)CCC)c2cc(-c3ccncc3)ccn2c1C(=O)OC,-13%,-12%,23%,0%,5.6µM*
Cc1cc2nc3c(=O)[nH]c(=O)nc-3n(C)c2cc1C=O,/,/,16µM*,/,/
Cc1cc(C)n(CCCNC(=O)c2ccc(C)c(S(=O)(=O)N3CCOCC3)c2)n1,-15%,-10%,-15%,-7%,4%
O=C(c1ccc2c(=O)n(CCc3ccccc3)c(=O)[nH]c2c1)N1CCN(c2ccc(Cl)cc2)CC1,-28%,-30%,16µM*,?,?
CCOC(=O)C1CCCN(C(=O)C2CCN(S(=O)(=O)c3c(C)noc3/C=C/c3ccc(C)cc3)CC2)C1 (configuration not stated),-18%,-11%,0%,?,/
CCOc1ccccc1CNC(=O)C1CCN(C(=O)N2CC(CC)Oc3ccc(C)cc32)CC1 (configuration not stated),-8%,-9%,35µM*,?,/
NC(=O)c1ccc(N2CCN(c3ccccc3O)CC2)c([N+](=O)[O-])c1,-4%,-4%,-26%,-16%,?
CSC1=C(C#N)[C@H](C)CC(=O)N1,/,/,/,/,-17%
CCOc1cc2[nH]c(=S)n(Cc3ccc(C(=O)NCCN(CC)CC)cc3)c(=O)c2cc1OCC,i,-12%,8%,10%[46.1 µM],10µM*
CC(=O)Nc1ccc(NC2=C/C(=N/S(=O)(=O)c3cccs3)c3ccccc3C2=O)cc1,?,11µM*,?,?,5µM*
Cc1cnc(NC(=O)c2cc3c(C)nn(-c4ccccc4)c3s2)s1,/,/,-9%,0%,-1%
COc1ccc(C)cc1NC(=O)Nc1cccc(C(=O)O)c1,i,-8%,-10%,?,?
CCN1C(=NCc2ccco2)N[C@@H](c2ccccc2)[C@H](C(=O)OC)[C@H]1C,/,/,/,/,13%[14.2 µM]
O=C1c2c(O)ccc(O)c2C(=O)c2c(NCCNCCO)ccc(NCCNCCO)c21,?,10µM*,?,0.5µM*,0.056µM*
Cc1cccc(C(=O)NCC2Cc3cc(F)cc(-c4cnccn4)c3O2)n1 (configuration not stated),-7%,1%,-15%,/,/
O=C(N/N=C/c1ccccc1Cl)c1n[nH]c2c1CCCC2,/,/,?,?,1.3µM*
CCCC(=O)N1CC(=O)Nc2ccc(Br)cc2C1c1ccc(F)cc1 (configuration not stated),i,-7%,-16%,-5%[46.1 µM],11µM*
